Screens from PubChem BioAssay.
Tau fluor counter: Counterscreen qHTS for Inhibitors of Tau Fibril Formation, Fluorescence Polarization; tau K18 P301L Alexa594 fluorescence, heparin fibrillization; Potency, µM (doses to about 57.7 µM), without a hit: top-dose activity change, negative = decrease; 0.93% of 280,000 active; note: nearly all actives have a fitted effect of over 55% in size
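Human tau K18 P301L (15 uM unlabeled, 0.24 uM Alexa 594-labeled) in 100 mM sodium acetate pH 7 with 20 uM heparin, 6 hr at 37 C. ThT 30 uM added, 1 hr ambient; Alexa 594 FP and total fluorescence read at 555/632 nm.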
JMJD2E inh: qHTS Assay for Inhibitors of Human Jumonji Domain Containing 2E (JMJD2E). AID 2147, 2009. Potency, µM (series often up to 57.1 µM), inactives show top-dose activity change, negative = inhibition, usual class: inhibitors. 1.6% of 230,000 active. JMJD2E catalytic domain, FDH-coupled NADH fluorescence (FDH is formaldehyde dehydrogenase);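 note: 0% = wells with enzyme and -100% = buffer wells without enzyme; nearly all actives have a fitted effect of over 50% in size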
Target sequence (B2RXH2 1-337 limits assumed): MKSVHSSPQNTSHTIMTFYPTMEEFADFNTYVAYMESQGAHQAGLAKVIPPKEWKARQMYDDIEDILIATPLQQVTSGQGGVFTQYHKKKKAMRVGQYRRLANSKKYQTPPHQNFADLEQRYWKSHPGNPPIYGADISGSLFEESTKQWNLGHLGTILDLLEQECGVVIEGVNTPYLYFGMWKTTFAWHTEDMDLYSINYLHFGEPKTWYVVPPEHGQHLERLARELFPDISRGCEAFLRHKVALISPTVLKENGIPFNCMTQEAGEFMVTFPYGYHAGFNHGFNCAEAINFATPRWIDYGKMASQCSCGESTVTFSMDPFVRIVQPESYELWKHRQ
Tau fibril ThT: qHTS for Inhibitors of Tau Fibril Formation, Thioflavin T Binding; Microtubule-associated protein tau (Homo sapiens), P10636; recombinant tau K18 P301L, heparin-induced fibrillization, ThT fluorescence; Potency, µM (top dose mostly 57.4 µM), for inactives: at the highest dose activity, negative = inhibition, usual class: inhibitors; 2.1% of 270,000 active; AID 1460, 2008; note: nearly all actives have a fitted effect of over 55% in size
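Fibril formation assay: tau K18 P301L at 15 uM with trace Alexa 594 label, heparin inducer 20 uM, pH 7 sodium acetate buffer, 37 C for 6 hr; endpoint ThT signal.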
RGS12 GoLoco inh: qHTS Assay for Inhibitors of RGS12 GoLoco Motif Activity (Red Fluorophore). Guanine nucleotide-binding protein G(i) subunit alpha-1 (Homo sapiens), P63096. Gai1:RGS12 GoLoco peptide FP, rhodamine, 10 min. Potency, µM (doses to about 61.6 µM), for the others: at the top dose activity, negative = inhibition, hits mostly inhibitors. 0.44% of 230,000 active; active = well fitted inhibition curve with a large enough effect, not every such curve was filed as active; inactive = no such curve, though single readings can be large or run the other way; note: nearly all actives have a fitted effect of over 30% in size
Target sequence (P63096 whole entry, looked up): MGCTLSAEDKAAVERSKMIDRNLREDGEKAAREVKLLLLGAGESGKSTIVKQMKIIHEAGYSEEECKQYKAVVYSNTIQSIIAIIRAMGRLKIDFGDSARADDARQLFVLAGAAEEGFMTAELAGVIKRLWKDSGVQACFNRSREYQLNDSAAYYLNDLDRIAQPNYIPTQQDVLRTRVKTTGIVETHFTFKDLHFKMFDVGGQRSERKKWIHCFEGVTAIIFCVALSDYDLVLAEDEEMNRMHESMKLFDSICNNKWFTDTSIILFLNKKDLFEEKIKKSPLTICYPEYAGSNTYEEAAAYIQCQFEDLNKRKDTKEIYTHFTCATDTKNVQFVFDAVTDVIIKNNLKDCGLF
Tau fibril FP: qHTS for Inhibitors of Tau Fibril Formation, Fluorescence Polarization; Microtubule-associated protein tau (Homo sapiens), P10636; K18 P301L tau heparin fibrillization, Alexa594 FP, 6 h; Potency, µM (highest dose often 57.7 µM), without a hit: top-dose activity, negative = inhibition, hits mostly inhibitors; 0.39% of 280,000 active; note: nearly all actives have a fitted effect of over 55% in size
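Human K18 P301L fragment (15 uM unlabeled plus 0.24 uM Alexa 594-labeled) in 100 mM sodium acetate pH 7 with compound, aggregation induced by 20 uM heparin for 6 hr at 37 C. ThT (30 uM) added for 1 hr, then Alexa 594 FP read.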
The depositor's hits bear a star; u = inconclusive; x = no result shown; ! = not confirmed by another sample; [ ] = dose if it differs, or a comment. Hits are enriched below; roughly 3.4% of the tested compounds scored in any of these assays. Unless noted, calls come from the whole dose curve; as a rule, active = well fitted curve in the direction sought with a large enough effect; inconclusive = small, poorly fitted or top-dose-only effect, or another doubt; inactive = no such curve, though single readings can be large; an effect the other way counts as inactive or inconclusive. Unless noted, % is set by controls: 0 for no effect and ±100 for the full control effect; potency is the fitted concentration of half-maximal effect.

SMILES | Tau fluor counter | JMJD2E inh | Tau fibril ThT | RGS12 GoLoco inh | Tau fibril FP
Cc1nn(C)cc1C(=O)NNC(=S)Nc1ccccc1 | 1% | -2% | -5% | 4% | 1%
COC(=O)c1ccccc1NC(=O)c1cnc(Nc2ccc(OC)cc2)c2ccccc12 | 4.5µM*[quencher] | x | u | x | 0%
O=C(N=Nc1c(O)[nH]c2ccccc12)c1cc(NS(=O)(=O)c2cccs2)cc(NS(=O)(=O)c2cccs2)c1 | -19% | -7% | -5% | 2% | u
CCCCCOc1ccc(/C=C/C(=O)Nc2sc(C)c(C)c2C(=O)OCC)cc1OC | -23% | x | 28µM* | x | u
Cc1cc(N2CCOCC2)nc2ccc(NC(=S)N3CCCCC3C)cc12 (stereo not drawn) | 16µM*[quencher] | u | 11µM* | 20% | 1%
Cc1ccc(C)c(Cn2c3ccccc3c3cnn(CC(=O)NC4CCC(C)CC4)c(=O)c32)c1 (stereo not drawn) | -5% | x | 3% | x | 7%
COc1ccc(C2C(C(=O)Nc3ccccc3OC)=C(C)Nc3c(C(=O)Nc4ccccc4)cnn32)c(OC)c1 (stereo not drawn) | -30% | x | -3% | x | u
Cc1onc(-c2ccccc2)c1C(=O)NC(=S)NNC(=O)c1cc(-c2ccc(F)cc2)n[nH]1 | -19% | 13µM* | x | 1% | 3%
Oc1cccc(/C=N/Nc2cc(N3CCCC3)nc(N3CCCC3)n2)c1 | 16µM*[quencher] | -24% | u | 14% | -1%
COc1cccc(C2=NS(=O)(=O)N(C)C(C(=O)Nc3ccccc3SC)=C2)c1 | -29% | x | -17% | x | 5%
O=C(/C=C/c1ccc2c(c1)OCCO2)c1ccccc1 | -11% | -2% | u | -2% | u
Cc1nnc(C)n1/N=C/c1ccc(O)cc1 | -5% | 0% | -10% | 9% | -8%
Nc1ccccc1C(=O)/C=C/c1ccc2c(c1)OCO2 | -22% | -1% | 14µM*! | 3% | 2%
CCCC(=O)N1CCN(c2ccc([N+](=O)[O-])c(NC(C)c3ccccc3)c2)CC1 (stereo not drawn) | -19% | 5% | 14µM* | -10% | 7%
COc1ccc(NC(=O)Nc2ccc(N(C)C)cc2)cc1 | u | -9% | 13µM* | -13% | 10%
COc1cc(OC)c(C2CC(=O)N3CN(C)CSC3=C2C#N)cc1OC (stereo not drawn) | -17% | -9% | u | -34% | u
Cc1ccc(Oc2cc(NC(=O)CCCn3nc([N+](=O)[O-])c(Cl)c3C)cc([N+](=O)[O-])c2)cc1 | 7.9µM*[quencher] | -3% | -8% | 2% | 4%
COc1ccc(NC(=O)c2c(NCc3ccc(C)o3)sc3c2CCC(C)C3)c(OC)c1 (stereo not drawn) | u | x | u | x | -9%
Cn1c(=O)c2c(nc(SCC(=O)Nc3ccccc3F)n2Cc2ccccc2F)n(C)c1=O | -27% | x | 6% | x | -13%
O=C(Cn1c2[n+](c3ccc(C(F)(F)F)cc31)CCCCC2)Nc1ccccc1 | -2% | 2% | -2% | 3.2µM* | 8%
O=C(/C=C/c1ccc2c(c1)OCO2)c1ccccc1 | 3% | -6% | -9% | 2% | 6%
COc1ccc(-n2nnc(-c3nc(-c4ccc5c(c4)OCO5)no3)c2C)cc1Cl | -5% | x | u | x | -2%
COc1ccc2c(c1)-c1nc(NC(=O)c3ccc(Cl)cc3)sc1CC2 | -16% | x | -4% | x | -16%
CN1C(=O)/C(=C/c2ccc(O)c([N+](=O)[O-])c2)NC1=S | -19% | 3% | 16µM* | 5% | 12%
CC(C)(C)c1ccc(Oc2ccc(NC(=O)c3cccs3)cn2)cc1 | u | -11% | 1% | -1% | 28µM*
SMILES | Tau fluor counter | JMJD2E inh | Tau fibril ThT | RGS12 GoLoco inh | Tau fibril FP
CC(=O)c1ccc(N2CCC(c3cc(-c4ccc(Cl)cc4Cl)n[nH]3)CC2)c([N+](=O)[O-])c1 | u | -12% | 13µM* | 5% | u
O=C(NCCCN1CCN(c2cccc(Cl)c2)CC1)c1cnn(-c2ccc(F)cc2)c1-n1cccc1 | -16% | x | u | x | 2%
Cc1ccc2c(CNCCc3ccco3)c(C(=O)O)n(Cc3ccc(F)cc3)c2c1 | -2% | x | 0% | x | 5%
Nc1cc2sc(-c3ccc(C(=O)O)cc3)nc2cc1Cl | -21% | u | u | 12% | 2%
CC[C@H](C)C(=O)O[C@@H]1C[C@H](C)C=C2C=C[C@H](C)[C@@H](CC[C@H]3C[C@@H](O)CC(=O)O3)[C@H]21 | x | 5%[25.5 µM] | x | 5%[21.6 µM] | x
CC1CCCN(S(=O)(=O)c2ccc(NC(=O)Cn3nnc(-c4ccccc4F)n3)cc2)C1 (stereo not drawn) | u | 0% | 8% | 9% | 20µM*
Oc1ccc(/C=N/n2c3ccccc3c3ccccc32)cc1 | 14µM*[quencher] | -8% | 35µM* | -3% | u
CCOC(=O)C1=C(CS(=O)(=O)c2ccc(F)c(C)c2)NC(=O)NC1c1ccc(O)c(O)c1 (stereo not drawn) | -5% | 14µM* | -1% | -11% | -2%
CS(=O)(=O)N(CC(=O)NCC1CCCO1)c1cccc(Cl)c1 (stereo not drawn) | -53% | -22% | 5µM* | 2% | -3%[2.34 µM]
COc1ccc(C)cc1Nc1nc(N)c2cc(OC)c(OC)cc2n1 | 20µM*[quencher] | x | -5% | x | u
COc1ccccc1N1CCN(c2nc(-c3ccc(C)cc3)nc3ccccc23)CC1 | -27% | x | -15% | x | -5%
COc1ccc(C(=O)CSc2nnc(-c3ccco3)c(-c3ccco3)n2)cc1 | u | u | 14µM* | -7% | u
CCOC(=O)c1nc(N)c(=O)n(-c2ccccc2)n1 | 3% | 6% | -9% | 7% | -3%
COc1cc(-c2cc(OC)c3c(C)oc(C)c3c(=O)c2)ccc1OC(=O)c1ccccc1C | -15% | x | u | x | 3%
COc1ccc(N/C=C\C(=O)c2ccc3c(c2)OCO3)cc1 | -28% | -2% | u | 9% | 3%
COC(=O)CCC(=O)OC1(C)C(=O)C2=CN(CCCCO)C(c3ccc(OC)cc3)=CC2=C(Br)C1=O (stereo not drawn) | 6%[11.6 µM] | -9%[11.4 µM] | 15%[11.5 µM] | 2%[14.2 µM] | 6%[11.6 µM]
N#C/C(=N/Nc1ccc(OC(F)(F)F)cc1)C(N)=S | u | -4% | 6.3µM* | 1% | 4%
O=C(CSc1nnc(NC2CCCCC2)s1)Nc1ccc2c(c1)C(=O)c1ccccc1C2=O | 8.9µM*[quencher] | -16% | u | 20% | u
